Reference: ChEMBL document CHEMBL4513146, “CO-ADD screening of Karazin Kharkiv National University (Ukraine) compounds”
Results with a measured potency or affinity are listed apart.

Legend:
[1] = system: Klebsiella pneumoniae; details: Concentration 32 ug.mL-1;; ASSAY_TEST Inhibition of Bacterial Growth; detection method Absorption (OD600); MEDIA CAMHB; plate type 384well; NBS; CORNING #3640; time 18 hr
[2] = system: Candida albicans; details: Concentration 32 ug.mL-1; ASSAY_TEST Inhibition of Fungal Growth; detection method Absorption (OD530)
[3] = system: Cryptococcus neoformans; details: Concentration 32 ug.mL-1; ASSAY_TEST Inhibition of Fungal Growth; detection method Resazurin; Absorption (OD600-OD570); plate type 384well; NBS; CORNING #3640

`O=C(Cn1nc2c(Oc3ccccc3)nccn2c1=O)Nc1ccc(F)cc1F` showed an Inhibition [1] of 0.94%, an Inhibition [2] of -1.91% and an Inhibition [3] of -7.74%.

With `COc1ccc(N(Cc2cccc(F)c2)S(=O)(=O)c2ccc3nnc(C)n3c2)cc1` the Inhibition [1] was 0.18%, the Inhibition [2] was 7.1% and the Inhibition [3] was -3.46%.

`CCc1ccccc1Sc1nccn2c(=O)n(CC(=O)NCc3cccs3)nc12` was tested, and the Inhibition [1] was -0.44%, the Inhibition [2] was 4.04% and the Inhibition [3] was -9.94%.

With `Cc1ccc(NC(=O)Cn2nc3c(N4CCCC(C)C4)nccn3c2=O)cc1C` (configuration not stated) the Inhibition [1] was -5.74%, the Inhibition [2] was 1.72% and the Inhibition [3] was -9.99%.

With `Cc1nnc2c(S(=O)(=O)N(Cc3ccc(F)cc3)c3ccc(C(C)C)cc3)cccn12` the Inhibition [1] was 1.5%, the Inhibition [2] was 2.93% and the Inhibition [3] was -6.86%.

Compound `COc1ccc(OC)c(NC(=O)Cn2nc3ccc(-c4ccc(Cl)cc4)nn3c2=O)c1` has an Inhibition [1] of 15.39%, an Inhibition [2] of 0.24% and an Inhibition [3] of -17.15%.

`COC(=O)c1ccccc1NC(=O)Cn1nc2c3cc(-c4ccc(OC)cc4)nn3ccn2c1=O` gave an Inhibition [1] of 20.11%, an Inhibition [2] of 0.77% and an Inhibition [3] of -26.84%.

For `CCc1ccccc1Sc1nccn2c(=O)n(CC(=O)Nc3ccc(OC)c(Cl)c3)nc12`, the Inhibition [1] was 5.33%, the Inhibition [2] was 13.19% and the Inhibition [3] was 0.67%.

`Cc1nnc2c(S(=O)(=O)N(Cc3cccc(F)c3)c3ccc(C(C)C)cc3)cccn12` gave an Inhibition [1] of 9.6%, an Inhibition [2] of 6.76% and an Inhibition [3] of -6.4%.

For `O=C(CSc1nnc2c3cc(-c4ccccc4)nn3ccn12)Nc1cccc(Br)c1`, the Inhibition [1] was 14.04%, the Inhibition [2] was 3.21% and the Inhibition [3] was -28.34%.

`O=C(Cn1nc2c(SC3CCCCC3)nccn2c1=O)Nc1ccc(Cl)cc1F` was tested, and the Inhibition [1] was 10.76%, the Inhibition [2] was 1.51% and the Inhibition [3] was -29.46%.

`CCc1nnc2c(S(=O)(=O)N(Cc3cc(F)cc(F)c3)c3ccccc3)cccn12` gave an Inhibition [1] of 9.94%, an Inhibition [2] of 6.55% and an Inhibition [3] of -7.12%.

`CCCCn1c(=O)c2sccc2n2c(=O)n(CC(=O)NC(C)C)nc12` showed an Inhibition [1] of 11.23%, an Inhibition [2] of 0.06% and an Inhibition [3] of -16.69%.

`O=c1c2sccc2n2c(=O)n(Cc3cccc(Cl)c3)nc2n1CCc1ccccc1` was tested, and the Inhibition [1] was 11.95%, the Inhibition [2] was 1.58% and the Inhibition [3] was -33.74%.

`CCCn1c(=O)c2ccc(C(=O)NC3CCCCC3)cc2n2c(=O)n(CC#N)nc12` gave an Inhibition [1] of 5.71%, an Inhibition [2] of 1.88% and an Inhibition [3] of -10.2%.

`O=S(=O)(c1cccn2cnnc12)N(Cc1ccc(F)cc1)c1ccc(F)cc1` was tested, and the Inhibition [1] was 4.83%, the Inhibition [2] was 2.44% and the Inhibition [3] was -6.17%.

`COc1ccccc1N1CCN(C(=O)Cn2nc3ccc(-c4ccc(C)c(C)c4)nn3c2=O)CC1` gave an Inhibition [1] of 9.25%, an Inhibition [2] of -0.19% and an Inhibition [3] of -3.44%.

`Cn1c(=O)c2sccc2n2c(=O)n(Cc3ccc(Cl)cc3)nc12` gave an Inhibition [1] of 4.35%, an Inhibition [2] of -0.47% and an Inhibition [3] of -19.86%.

In the case of `CCc1cccc(NC(=O)Cn2c(=O)c3nnc(C(C)C)n3c3ccccc32)c1`, the Inhibition [1] is reported as 9.33%, the Inhibition [2] is reported as 1.02% and the Inhibition [3] is reported as -21.01%.

Work on `COc1ccc(NC(=O)Cn2nc3c(SC4CCCCC4)nccn3c2=O)cc1Cl` yielded an Inhibition [1] of -2.37%, an Inhibition [2] of 10.68% and an Inhibition [3] of -22.74%.

For `COc1ccc(NC(=O)c2ccc3nn(CC(=O)Nc4ccc(C)c(F)c4)c(=O)n3c2)cc1`, the Inhibition [1] was 0.39%, the Inhibition [2] was 10.47% and the Inhibition [3] was -14.12%.

Work on `COCCCNC(=O)CSc1nnc2c(=O)n(Cc3ccccc3F)ccn12` yielded an Inhibition [1] of 15.39%, an Inhibition [2] of 4.29% and an Inhibition [3] of -16.33%.

`COc1ccc(N(Cc2ccccc2F)S(=O)(=O)c2ccc3nnc(C)n3c2)cc1` showed an Inhibition [1] of 4.15%, an Inhibition [2] of -0.01% and an Inhibition [3] of -2.71%.

`O=C(CSc1nnc2c(=O)n(-c3ccc(F)c(F)c3)ccn12)c1ccccc1Cl` showed an Inhibition [1] of 10.86%, an Inhibition [2] of 3.43% and an Inhibition [3] of -7.06%.

`CCCCOc1ccc(-c2cc3c4nnc(SCC(=O)N(CC)c5ccccc5)n4ccn3n2)cc1` gave an Inhibition [1] of 16.4%, an Inhibition [2] of 5.05% and an Inhibition [3] of -16.28%.

With `CCc1cccc(NC(=O)Cn2nc3nc(N4CCCCCC4)ccn3c2=O)c1` the Inhibition [1] was 14.42%, the Inhibition [2] was 0.8% and the Inhibition [3] was -9.37%.

Compound `CCc1nnc2c(S(=O)(=O)N(Cc3cc(F)cc(F)c3)c3cccc(F)c3)cccn12` has an Inhibition [1] of 12.81%, an Inhibition [2] of 4.8% and an Inhibition [3] of -5.16%.

Work on `Cc1ccc(Sc2ccc3nn(CC(=O)Nc4ccc(F)c(Cl)c4)c(=O)n3n2)cc1` yielded an Inhibition [1] of 6.66%, an Inhibition [2] of 6.36% and an Inhibition [3] of -7.28%.

Work on `CN(C)c1nc2ccccc2n2c(=O)n(CC(=O)Nc3ccc4c(c3)OCO4)nc12` yielded an Inhibition [1] of 0.98%, an Inhibition [2] of -0.89% and an Inhibition [3] of -12.71%.

Work on `CCC(Sc1nnc2c(=O)n(-c3ccc(C)c(C)c3)ccn12)C(=O)Nc1ccccc1C` (configuration not stated) yielded an Inhibition [1] of 15.08%, an Inhibition [2] of 1% and an Inhibition [3] of -9.85%.

`O=C(Cn1nc2c(Oc3ccccc3)nccn2c1=O)Nc1ccccc1Cl` showed an Inhibition [1] of 5.8%, an Inhibition [2] of -0.88% and an Inhibition [3] of -12.94%.

`Cc1ccc(Cl)cc1NC(=O)CSc1nc2ccccc2n2c(C(C)C)nnc12` showed an Inhibition [1] of 7.66%, an Inhibition [2] of 11.96% and an Inhibition [3] of -19.47%.

`O=C(Cn1nc2c3c4c(sc3ncn2c1=O)CCCC4)NCCc1ccc(Cl)cc1` gave an Inhibition [1] of 9.47%, an Inhibition [2] of 7.92% and an Inhibition [3] of -14.7%.

Compound `CSc1cccc(NC(=O)Cn2nc3ccc(SC4CCCCC4)nn3c2=O)c1` has an Inhibition [1] of 4.23%, an Inhibition [2] of 0.23% and an Inhibition [3] of -8.34%.

`O=c1n(Cc2cccc(C(F)(F)F)c2)nc2ccc(S(=O)(=O)N3CCCCC3)cn12` was tested, and the Inhibition [1] was 10.15%, the Inhibition [2] was 0.06% and the Inhibition [3] was -10.55%.

Compound `Cc1oc(-c2cccc(Cl)c2)nc1CSc1nc2ccccc2n2c(C(C)C)nnc12` has an Inhibition [1] of 8.12%, an Inhibition [2] of 1.38% and an Inhibition [3] of -17.47%.

For `Cc1ccc(Sc2nccn3c(=O)n(CC(=O)Nc4cc(Cl)ccc4C)nc23)c(C)c1`, the Inhibition [1] was -1.75%, the Inhibition [2] was 4.75% and the Inhibition [3] was -16.92%.

With `Cc1ccc(CNC(=O)Cn2nc3c(Oc4ccccc4C)nccn3c2=O)cc1` the Inhibition [1] was 12.47%, the Inhibition [2] was 1.06% and the Inhibition [3] was -7.58%.

`COc1cccc(Oc2nccn3c(=O)n(CC(=O)Nc4ccc(C)cc4Cl)nc23)c1` showed an Inhibition [1] of 11.4%, an Inhibition [2] of 4.48% and an Inhibition [3] of -10.48%.
